Screen size: about 5,500 compounds; about 2,000 (36%) were called active. Roughly 18% stayed inconclusive and do not appear here. Cut-off read from the data, not from the text of the source: active = normalized growth mostly below about 0.91 (no sharp cut-off); inconclusive = no clear call, values can overlap the other calls; inactive = mostly above about 0.92. The list shows a part of the results.
Experiment: chemical genetic growth profiling, strain panel (AID 1159580);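 note: tested at 20 µM; growth read once vehicle control cultures reached saturation at 30 °C; 1 = growth at the plate median or of vehicle wells; lower values mean less growth of the strain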
Details: S. cerevisiae deletion strains, growth OD

Measured: normalized growth

CCC(=O)c1ccc2c(c1)N(CCCN(C)C)c1ccccc1S2
inactive: locus YAL040C, strain CLN3, hits give low values 0.997 | locus YCL061C, strain MRC1 (second series), hits give low values 1 | locus YDR150W, strain NUM1, hits give low values 1.01 | locus YDR363W, strain ESC2, hits give low values 1.02 | locus YER002W, strain NOP16, hits give low values 1.01 | locus YGR229C, strain SMI1, hits give low values 0.986 | locus YJR075W, strain HOC1, hits give low values 0.985 | locus YNL153C, strain GIM3, hits give low values 1.16 | locus YNL175C, strain NOP13, hits give low values 1.02 | locus YNL197C, strain WHI3, hits give low values 1.05 | locus YNL224C, strain SQS1, hits give low values 1.07 | locus YNL322C, strain KRE1, hits give low values 0.971 | locus YOR083W, strain WHI5 (second series), hits give low values 1 | locus YPL055C, strain LGE1, hits give low values 0.988

Reference: PubChem BioAssay AID1159580 (chemical genetic matrix, 2015)
